# In PubChem BioAssay AID1159580 (chemical genetic matrix, 2015):
# “And” between values parts separate entries of the source, which are not always exact repeats. Identical values can stand only once. The whole screen tested about 5,500 compounds, of which about 2,000 (36%) were called active. Roughly 18% stayed inconclusive and do not appear here. Cut-off read from the data, not from the text of the source: active = normalized growth mostly below about 0.91 (no sharp cut-off); inconclusive = no clear call, values can overlap the other calls; inactive = mostly above about 0.92. Some of the results follow.
# Assay: chemical genetic growth profiling, strain panel (AID 1159580);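 note: tested at 20 µM; growth read once vehicle control cultures reached saturation at 30 °C; 1 = growth at the plate median or of vehicle wells; lower values mean less growth of the strain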
# Conditions: S. cerevisiae deletion strains, growth OD
structure (smiles),measurement,setting,value
CC(=O)[C@H]1CCC2C3CCC4=CC(=O)CC[C@]4(C)C3CC[C@@]21C (some centres not stated),normalized growth,"locus YAL013W, strain DEP1, stronger effect = lower value",0.963 (inactive)
same,normalized growth,"locus YAL021C, strain ccr4, stronger effect = lower value",0.901 (active)
same,normalized growth,"locus YAL026C, strain drs2, stronger effect = lower value",0.936 (inactive)
same,normalized growth,"locus YAL030W, strain snc1, stronger effect = lower value",0.975 (inactive)
same,normalized growth,"locus YBL061C, strain skt5, stronger effect = lower value",0.968 (inactive)
same,normalized growth,"locus YBR009C, strain hhf1, stronger effect = lower value",0.909 (inactive)
same,normalized growth,"locus YBR021W, strain FUR4, stronger effect = lower value",0.93 (inactive)
same,normalized growth,"locus YBR023C, strain chs3, stronger effect = lower value",0.957 (inactive)
same,normalized growth,"locus YBR171W, strain sec66, stronger effect = lower value",0.933 (inactive)
same,normalized growth,"locus YBR229C, strain ROT2, stronger effect = lower value",0.981 (inactive)
same,normalized growth,"locus YBR231C, strain swc5, stronger effect = lower value",0.951 (inactive)
same,normalized growth,"locus YBR279W, strain paf1, stronger effect = lower value",0.994 (inactive)
same,normalized growth,"locus YCL011C, strain gbp2, stronger effect = lower value",0.971 (inactive)
same,normalized growth,"locus YCL016C, strain dcc1, stronger effect = lower value",0.963 (inactive)
same,normalized growth,"locus YCL029C, strain bik1, stronger effect = lower value",0.735 (active)
same,normalized growth,"locus YCL061C, strain MRC1, stronger effect = lower value",0.955 (inactive)
same,normalized growth,"locus YCL069W, strain vba3, stronger effect = lower value",0.976 (inactive)
same,normalized growth,"locus YCR088W, strain abp1, stronger effect = lower value",0.99 (inactive)
same,normalized growth,"locus YDL005C, strain med2, stronger effect = lower value",0.987 (inactive)
same,normalized growth,"locus YDL035C, strain GPR1, stronger effect = lower value",0.936 (inactive)
same,normalized growth,"locus YDL040C, strain nat1, stronger effect = lower value",0.981 (inactive)
same,normalized growth,"locus YDL074C, strain BRE1, stronger effect = lower value",0.862 (inactive)
same,normalized growth,"locus YDL101C, strain DUN1, stronger effect = lower value",0.977 (inactive)
same,normalized growth,"locus YDL134C, strain PPH21, stronger effect = lower value",0.962 (inactive)
same,normalized growth,"locus YDL185W, strain tfp1, stronger effect = lower value",0.923 (inactive)
same,normalized growth,"locus YDL192W, strain arf1, stronger effect = lower value",0.719 (active)
same,normalized growth,"locus YDR001C, strain nth1, stronger effect = lower value",0.98 (inactive)
same,normalized growth,"locus YDR069C, strain doa4, stronger effect = lower value",0.963 (inactive)
same,normalized growth,"locus YDR101C, strain arx1, stronger effect = lower value",0.908 (active)
same,normalized growth,"locus YDR137W, strain rgp1, stronger effect = lower value",0.49 (active)
same,normalized growth,"locus YDR150W, strain NUM1, stronger effect = lower value",0.983 (inactive)
same,normalized growth,"locus YDR159W, strain sac3, stronger effect = lower value",0.879 (inactive)
same,normalized growth,"locus YDR162C, strain NBP2, stronger effect = lower value",0.583 (active)
same,normalized growth,"locus YDR195W, strain ref2",1.29 [resistant] (active)
same,normalized growth,"locus YDR297W, strain sur2, stronger effect = lower value",0.972 (inactive)
same,normalized growth,"locus YDR318W, strain mcm21, stronger effect = lower value",0.671 (active)
same,normalized growth,"locus YDR334W, strain swr1, stronger effect = lower value",0.985 (inactive)
same,normalized growth,"locus YDR335W, strain msn5, stronger effect = lower value",0.948 (inactive)
same,normalized growth,"locus YDR388W, stronger effect = lower value",0.854 (active)
same,normalized growth,"locus YDR392W, strain spt3, stronger effect = lower value",0.247 (active)
same,normalized growth,"locus YDR502C, strain sam2, stronger effect = lower value",0.77 (active)
same,normalized growth,"locus YEL003W, strain gim4, stronger effect = lower value",0.931 (inactive)
same,normalized growth,"locus YEL037C, strain rad23, stronger effect = lower value",0.974 (inactive)
same,normalized growth,"locus YEL061C, strain CIN8 (second series), stronger effect = lower value",0.972 (inactive)
same,normalized growth,"locus YEL061C, strain CIN8, stronger effect = lower value",0.971 (inactive)
same,normalized growth,"locus YER015W, strain faa2, stronger effect = lower value",0.969 (inactive)
same,normalized growth,"locus YER016W, strain bim1, stronger effect = lower value",0.953 (inactive)
same,normalized growth,"locus YER110C, stronger effect = lower value",0.916 (inactive)
same,normalized growth,"locus YER111C, strain swi4, stronger effect = lower value",0.954 (inactive)
same,normalized growth,"locus YER155C, strain BEM2 (second series), stronger effect = lower value",0.555 (active)
same,normalized growth,"locus YER155C, strain BEM2, stronger effect = lower value",0.991 (inactive)
same,normalized growth,"locus YER167W, strain BCK2, stronger effect = lower value",0.93 (inactive)
same,normalized growth,"locus YFR010W, strain ubp6, stronger effect = lower value",0.994 (inactive)
same,normalized growth,"locus YGL078C, strain dbp3, stronger effect = lower value",0.961 (inactive)
same,normalized growth,"locus YGL086W, strain mad1, stronger effect = lower value",0.743 (active)
same,normalized growth,"locus YGL167C, strain pmr1, stronger effect = lower value",0.94 (inactive)
same,normalized growth,"locus YGL173C, strain kem1, stronger effect = lower value",0.91 (inactive)
same,normalized growth,"locus YGL227W, strain vid30, stronger effect = lower value",0.999 (inactive)
same,normalized growth,"locus YGL240W, strain doc1, stronger effect = lower value",0.906 (inactive)
same,normalized growth,"locus YGL248W, strain PDE1, stronger effect = lower value",0.968 (inactive)
same,normalized growth,"locus YGL253W, strain hxk2, stronger effect = lower value",0.879 (active)
same,normalized growth,"locus YGR078C, strain PAC10, stronger effect = lower value",0.898 (inactive)
same,normalized growth,"locus YGR135W, strain pre9, stronger effect = lower value",0.731 (active)
same,normalized growth,"locus YGR229C, strain SMI1, stronger effect = lower value",1.02 (inactive)
same,normalized growth,"locus YGR252W, strain gcn5, stronger effect = lower value",0.924 (inactive)
same,normalized growth,"locus YHR013C, strain ard1, stronger effect = lower value",1.06 (inactive)
same,normalized growth,"locus YHR027C, strain rpn1, stronger effect = lower value",0.97 (inactive)
same,normalized growth,"locus YHR030C, strain SLT2, stronger effect = lower value",0.925 (inactive) and 0.973 (inactive)
same,normalized growth,"locus YHR079C, strain IRE1 (second series), stronger effect = lower value",0.85 (active)
same,normalized growth,"locus YHR079C, strain IRE1, stronger effect = lower value",0.984 (inactive)
same,normalized growth,"locus YHR094C, strain hxt1, stronger effect = lower value",0.907 (active)
same,normalized growth,"locus YHR129C, strain ARP1, stronger effect = lower value",0.973 (inactive)
same,normalized growth,"locus YHR142W, strain chs7, stronger effect = lower value",0.85 (active)
same,normalized growth,"locus YHR200W, strain rpn10, stronger effect = lower value",0.884 (active)
same,normalized growth,"locus YIL066C, strain RNR3, stronger effect = lower value",0.902 (inactive)
same,normalized growth,"locus YIL073C, strain SPO22, stronger effect = lower value",0.893 (inactive)
same,normalized growth,"locus YIL125W, strain kgd1, stronger effect = lower value",0.958 (inactive)
same,normalized growth,"locus YIR030C, strain dcg1, stronger effect = lower value",0.922 (active)
same,normalized growth,"locus YJL092W, strain hpr5, stronger effect = lower value",0.969 (inactive)
same,normalized growth,"locus YJL095W, strain BCK1 (second series), stronger effect = lower value",0.869 (active)
same,normalized growth,"locus YJL095W, strain BCK1, stronger effect = lower value",0.777 (active) and 0.981 (inactive)
same,normalized growth,"locus YJL115W, strain asf1, stronger effect = lower value",0.98 (inactive)
same,normalized growth,"locus YJL129C, strain trk1, stronger effect = lower value",0.865 (active)
same,normalized growth,"locus YJL134W, strain LCB3, stronger effect = lower value",0.98 (inactive)
same,normalized growth,"locus YJL154C, strain vps35, stronger effect = lower value",0.986 (inactive)
same,normalized growth,"locus YJL164C, strain tpk1, stronger effect = lower value",0.929 (inactive)
same,normalized growth,"locus YJL166W, strain qcr8, stronger effect = lower value",0.916 (inactive)
same,normalized growth,"locus YJL168C, strain set2, stronger effect = lower value",0.934 (inactive)
same,normalized growth,"locus YJL187C, strain SWE1 (second series), stronger effect = lower value",0.96 (inactive)
same,normalized growth,"locus YJL187C, strain SWE1, stronger effect = lower value",0.969 (inactive)
same,normalized growth,"locus YJR043C, strain POL32, stronger effect = lower value",0.986 (inactive)
same,normalized growth,"locus YJR066W, strain TOR1, stronger effect = lower value",0.93 (inactive)
